Data on nine compounds can be found in PubChem BioAssay (NCATS).

The nature of assay [1]: Validation screen for inhibitors of Lassa infection (AID 463096; calls by dose curve).
Assay [2] is described as follows: qHTS for Inhibitors of the Functional Ribonucleoprotein Complex (vRNP) of Lassa (LASV) Arenavirus: LASV Primary Screen - GLuc reporter signal (AID 1347082; calls by dose curve; tested in HEK293 reporter line; also: series mostly up to about 57 µM; nearly all actives have a fitted effect of over 60% in size). On the technique in general: qHTS replaces the single test concentration by a dilution series.
The nature of assay [3]: qHTS for Inhibitors of the Functional Ribonucleoprotein Complex (vRNP) of Lassa (LASV) Arenavirus: Viability assay - alamar blue signal for LASV Primary Screen (AID 1347083; calls by dose curve; tested in HEK293 reporter line; also: series mostly up to about 57 µM; nearly all actives have a fitted effect of over 80% in size).
Assay [4] is described as follows: qHTS for Inhibitors of the Functional Ribonucleoprotein Complex (vRNP) of Lymphocytic Choriomeningitis Arenaviruses (LCMV): Viability assay - alamar blue signal for LCMV Primary Screen (AID 1347085; calls by dose curve; tested in HEK293 reporter line; also: series mostly up to about 57 µM; nearly all actives have a fitted effect of over 80% in size).
Assay [5] concerns the target Nucleoprotein (Lymphocytic choriomeningitis virus (strain Armstrong)) (UniProt P09992). In words: qHTS for Inhibitors of the Functional Ribonucleoprotein Complex (vRNP) of Lymphocytic Choriomeningitis Arenaviruses (LCMV): LCMV Primary Screen - GLuc reporter signal (AID 1347086; calls by dose curve; also: series mostly up to about 57 µM; nearly all actives have a fitted effect of over 70% in size).
For assay [6], the target named is Nuclear receptor subfamily 1 group I member 3 (Homo sapiens) (UniProt Q14994). Kind of assay: Primary qHTS for antagonist of constitutive androstane receptor (CAR) against the NCATS DSHEA and TCM libraries (AID 1794836).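 Also: HepG2 cells stably expressing hCAR with CYP2B6 luciferase reporter stimulated by CITCO; series mostly up to about 40 µM.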 The procedure, abridged: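 Antagonist mode: CAR reporter luminescence (ONE-Glo) in HepG2-CYP2B6-hCAR cells stimulated with 48 uM CITCO (final) over 24 h at 37 C, compounds titrated; viability read first by CellTiter-Fluor fluorescence.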

The nature of assay [7]: qHTS for differential inhibitors of proliferation of Plasmodium falciparum line 7G8 (AID 1815).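 Also: potency is read from the fitted curve at half-maximal effect; parasite growth measured after three days of incubation.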
The nature of assay [8]: qHTS for differential inhibitors of proliferation of Plasmodium falciparum line GB4 (AID 1816).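 Also: potency is read from the fitted curve at half-maximal effect; parasite growth measured after 72 h incubation.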 The settings on record: Potency: Plasmodium falciparum GB4 proliferation inhibition.
A short description of assay [9]: qHTS for differential inhibitors of proliferation of Plasmodium falciparum line Dd2 (AID 1882). Also: potency is read from the fitted curve at half-maximal effect; nearly all actives have a fitted effect of over 65% in size. The settings on record: Potency: Plasmodium falciparum Dd2 proliferation inhibition. Summed up: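 SYBR Green I DNA fluorescence read-out, ex 485/em 535 nm. Signals were normalized to 0.29 uM artemisinin and DMSO wells, then corrected using vehicle-only plates flanking each stack. Parasite growth ran 72 h in erythrocytes before lysis.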

Assay [10] can be described thus: qHTS for differential inhibitors of proliferation of Plasmodium falciparum line W2 (AID 1883).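 Also: potency is read from the fitted curve at half-maximal effect; parasites grown with compound for 72 h before lysis and staining.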 The settings on record: Potency: Plasmodium falciparum W2 proliferation inhibition.
Assay [11] deals with Flap endonuclease 1 (Homo sapiens) (UniProt P39748). In words: qHTS Validation Assay for the Inhibitors of Human Flap endonuclease 1 (FEN1) (AID 488816). Summed up: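 Readings taken at 0 and 15 min after starting the reaction with 50 nM (final) substrate supplied the signal. Compounds had first sat with 10 nM FEN1 reagent for 15 min at room temperature. Values come from Hill-equation concentration-response fits.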

For assay [12], the target named is M-phase phosphoprotein 8 (Homo sapiens) (UniProt Q99549). In words: qHTS Validation Assay for Inhibitors for MPP8 Chromodomain Interactions with Methylated Histone Tails (AID 488949). Also: nearly all actives have a fitted effect of over 55% in size. Also: potency is read from the fitted curve at half-maximal effect. The procedure, abridged:
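MPP8 (50 nM) was pre-bound to 50 nM biotinylated H3(1-18)K9me3 peptide in PBS pH 7.4 with 0.01% Tween-20. Compounds were then added for 30 min at room temperature, and complex disruption was read by AlphaScreen with streptavidin donor and nickel-chelate acceptor beads.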

The nature of assay [13]: Inducers of the Endoplasmic Reticulum Stress Response (ERSR) in human glioma: Validation (AID 504836). Summed up:
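ERSR induction read as luciferase luminescence (Bright-Glo, 10 min at room temperature) in stably transfected human U87-MG glioma cells exposed to compounds for 16 h, using GRP78 as sensor.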

Assay [14] deals with Voltage-gated inwardly rectifying potassium channel KCNH2 (Homo sapiens) (UniProt Q12809). Kind of assay: qHTS Assay for Small Molecule Inhibitors of the Human hERG Channel Activity (AID 588834).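 Also: potency is read from the fitted curve at half-maximal effect; lower thallium flux fluorescence means stronger hERG block; nearly all actives have a fitted effect of over 50% in size.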 Summed up:
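U2OS cells BacMam-transduced with hERG, 2000 cells/well, compound ~10 min at 37 °C before stimulation buffer. FluxOR thallium flux fluorescence read kinetically on FDSS; decrease indicates block; AC50 from Hill fits.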

In assay [15] the target is Arylsulfatase A (Homo sapiens) (UniProt P15289). Kind of assay: qHTS screen for enhancers of Arylsulfatase A (ASA1): LOPAC Validation Assay (AID 720538). Summed up:
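SV40-transformed fibroblasts from an MLD patient (ASA-I179S) were treated with compound for 48 h at 37 C. They were then lysed with 0.5 mM pNCS substrate (final) for 14 h at room temperature and stopped with NaOH; signal read by fluorescence (Ex 525/Em 598 nm), with increase denoting enhanced activity.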

A short description of assay [16]: qHTS Assay for Identification of Small Molecule Antagonists for Thrombopoietin (TPO) Signaling Pathway (AID 918). Also: potency is read from the fitted curve at half-maximal effect; nearly all actives have a fitted effect of over 60% in size. The settings on record: TPO-dependent cell signaling reporter, antagonist mode. The procedure, abridged:
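First, Ba/F3 reporter cells expressing human TPO receptor were held overnight without IL-3. Next, compound and 26 pM TPO were added. After 24 hrs incubation at 37 C, luciferase luminescence under the Glycoprotein IIb promoter was recorded.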

The target in assay [17] is Alpha-galactosidase (Coffea arabica) (UniProt Q42656). In words: Counterscreen for Glucocerebrosidase Inhibitors: qHTS Assay for Coffee Bean alpha-Galactosidase at pH 4.5 (AID 957). Also: series mostly up to about 77 µM. The procedure, abridged:
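AC50 values derive from Hill-equation modeling of concentration-response data, normalized to no-enzyme and full-activity controls. The pH 4.5 citrate assay used 2 nM coffee bean enzyme and 80 uM fluorogenic substrate for 20 min.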
Background: Counterscreens check selectivity or assay interference.

The target is the same in assay [18]. In words: Counterscreen for Glucocerebrosidase Inhibitors: qHTS Assay for Coffee Bean alpha-Galactosidase at pH 5.9 (AID 998). The procedure, abridged:
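Compounds were titrated from 0.7 nM to 77 uM against green coffee bean alpha-galactosidase (2 nM) using 80 uM fluorogenic 4-methylumbelliferyl substrate. After 20 min at room temperature, reactions were stopped at pH 10 and read by fluorescence.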

Assay [19] is described as follows: High Content Imaging Cell-Based qHTS for Inhibitors of the mTORC1 Signaling Pathway in MEF Cells (AID 2667). Also: potency is read from the fitted curve at half-maximal effect. The procedure, abridged: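 Immunofluorescence for rpS6 phosphorylation in MEFs of Tsc2-/-, p53-/- background rescued with WT Tsc2. Compound exposure lasted 24 hrs. Inhibition was scored against rapamycin-treated control wells.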
The nature of assay [20]: Validation screen for small molecules that induce DNA re-replication in MCF 10A normal breast cells (AID 463097). Also: potency is read from the fitted curve at half-maximal effect; nearly all actives have a fitted effect of over 60% in size. The procedure, abridged: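 MCF 10A cells exposed to compound 48 hr at 37 C, 5% CO2, then Hoechst-stained 40 min. Laser-scanning imaging of nuclear DNA content (405 nm ex, 500-530 nm em); re-replication scored as rise in nuclei with elevated fluorescence intensity.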

Assay [21] has as its target Thioredoxin reductase 1, cytoplasmic (Rattus norvegicus) (UniProt O89049). Kind of assay: qHTS Assay for Inhibitors of Mammalian Selenoprotein Thioredoxin Reductase 1 (TrxR1) (AID 488773). Also: potency is read from the fitted curve at half-maximal effect; nearly all actives have a fitted effect of over 40% in size. The settings on record: Potency: inhibition. The procedure, abridged: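 Steps: enzyme (90 nM) plus NADPH (400 uM final), 5 min at ~22 deg C; compound added, 15 min; selenite (400 uM final) added; fluorescence followed for 8 min. Concentration-response curves derived from the normalized delta values.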

For assay [22], the target named is Chromobox protein homolog 1 (Homo sapiens) (UniProt P83916). In words: qHTS Validation Assay for Inhibitors of HP1-beta Chromodomain Interactions with Methylated Histone Tails (AID 488953). Also: potency is read from the fitted curve at half-maximal effect; nearly all actives have a fitted effect of over 50% in size. Summed up:
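Measured as loss of AlphaScreen luminescence from streptavidin donor and nickel acceptor beads (10 ug/mL final) bridging HP1-beta and biotin-H3(1-18)K9me3, each 50 nM. Compounds met the preassembled complex for 30 min at RT.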

For assay [23], the target named is Ubiquitin carboxyl-terminal hydrolase 1 (Homo sapiens) (UniProt O94782). In words: Inhibitors of USP1/UAF1: Pilot qHTS (AID 504865). Also: potency is read from the fitted curve at half-maximal effect; nearly all actives have a fitted effect of over 35% in size. Summed up:
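USP1/UAF1 complex at 1 nM preincubated 15 min at room temperature with compound, then Ub-Rho substrate added at 150 nM final. Fluorescence (480/540 nm) read kinetically in 50 mM HEPES pH 7.8, 0.5 mM EDTA, 1 mM TCEP, 0.1 mg/ml BSA, 0.01% Tween-20.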

Assay [24] can be described thus: qHTS for compounds that reverse cellular toxicity of Amyloid beta (A-beta) peptide in yeast: LOPAC Validation Assay (AID 720559). Summed up: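 Yeast expressing toxic A-beta grown with pinned compounds at 30 C for 48 hr. Growth measured as absorbance at 600 nm; data normalized to DMSO and to an equimolar FeCl3/clioquinol mixture as positive control.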
A short description of assay [25]: qHTS for Activators of Parkin Expression: LOPAC Validation Assay (FLuc Reporter) (AID 720573). Summed up: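 Neuronal cell line stably expressing FLuc/NLuc coincidence reporter under the Parkin promoter, 1,500 cells/well, dosed 24 h after seeding in 7-point series for 24 h at 37 C. FLuc luminescence read; normalized to DMSO and positive control (100%).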

Structures are written as SMILES. Results filed as inconclusive are left out. A structure can be active in one record and inactive in another. Active and inactive are the calls of the source. Unless noted, calls follow the shape of the dose curve; as a rule, active = well fitted curve in the direction sought with a large enough effect; inconclusive = small, poorly fitted or top-dose-only effect, or another doubt; inactive = no such curve, though single readings can be large; an effect the other way counts as inactive or inconclusive.

Alpha-galactosidase (Coffea arabica), sequence (Q42656 whole entry, looked up): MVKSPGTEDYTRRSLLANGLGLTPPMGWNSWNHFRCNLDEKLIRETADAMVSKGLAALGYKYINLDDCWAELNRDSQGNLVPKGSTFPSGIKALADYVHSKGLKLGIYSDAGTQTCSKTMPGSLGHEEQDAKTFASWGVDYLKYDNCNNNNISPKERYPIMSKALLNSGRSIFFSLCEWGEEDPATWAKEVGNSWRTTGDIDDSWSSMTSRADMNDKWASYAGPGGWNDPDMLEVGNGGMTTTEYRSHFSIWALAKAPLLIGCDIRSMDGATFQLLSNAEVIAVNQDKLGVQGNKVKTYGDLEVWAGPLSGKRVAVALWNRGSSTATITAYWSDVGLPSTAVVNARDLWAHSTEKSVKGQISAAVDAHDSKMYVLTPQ
Nuclear receptor subfamily 1 group I member 3 (Homo sapiens), sequence (Q14994 whole entry, looked up): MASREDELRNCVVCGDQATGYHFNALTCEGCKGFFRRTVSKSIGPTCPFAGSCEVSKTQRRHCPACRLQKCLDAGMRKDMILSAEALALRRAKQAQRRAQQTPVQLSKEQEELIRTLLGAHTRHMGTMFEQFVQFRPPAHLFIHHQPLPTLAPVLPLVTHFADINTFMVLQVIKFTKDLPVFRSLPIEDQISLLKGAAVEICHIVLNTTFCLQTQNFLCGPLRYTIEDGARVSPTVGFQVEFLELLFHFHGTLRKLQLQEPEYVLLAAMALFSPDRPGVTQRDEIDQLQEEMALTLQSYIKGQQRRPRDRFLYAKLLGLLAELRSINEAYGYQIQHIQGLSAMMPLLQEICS
M-phase phosphoprotein 8 (Homo sapiens), sequence (Q99549 whole entry, looked up): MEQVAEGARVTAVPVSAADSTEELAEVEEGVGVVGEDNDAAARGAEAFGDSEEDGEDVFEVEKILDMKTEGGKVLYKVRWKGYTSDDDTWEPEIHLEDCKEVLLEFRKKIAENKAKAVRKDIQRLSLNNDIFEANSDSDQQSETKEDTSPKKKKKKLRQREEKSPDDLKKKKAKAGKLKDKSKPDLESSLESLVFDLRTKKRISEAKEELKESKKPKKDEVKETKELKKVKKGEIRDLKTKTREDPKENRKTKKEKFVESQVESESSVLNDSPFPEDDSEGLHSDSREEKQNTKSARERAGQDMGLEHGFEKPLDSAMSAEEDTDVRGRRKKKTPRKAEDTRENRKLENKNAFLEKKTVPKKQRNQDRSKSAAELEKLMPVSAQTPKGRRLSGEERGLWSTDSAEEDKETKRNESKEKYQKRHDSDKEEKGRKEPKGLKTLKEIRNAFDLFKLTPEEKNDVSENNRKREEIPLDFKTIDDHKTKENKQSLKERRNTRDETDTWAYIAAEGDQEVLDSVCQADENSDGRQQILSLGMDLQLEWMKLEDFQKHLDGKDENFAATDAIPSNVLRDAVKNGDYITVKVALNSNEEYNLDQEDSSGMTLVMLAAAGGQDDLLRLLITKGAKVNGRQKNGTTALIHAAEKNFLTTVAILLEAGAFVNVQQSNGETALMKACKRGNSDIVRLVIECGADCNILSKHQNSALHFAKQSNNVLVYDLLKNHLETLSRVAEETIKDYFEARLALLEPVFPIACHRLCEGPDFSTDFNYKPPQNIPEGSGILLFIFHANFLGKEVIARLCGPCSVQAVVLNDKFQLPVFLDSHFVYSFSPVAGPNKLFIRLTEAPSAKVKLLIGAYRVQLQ
Nucleoprotein (Lymphocytic choriomeningitis virus (strain Armstrong)), sequence (P09992 whole entry, looked up): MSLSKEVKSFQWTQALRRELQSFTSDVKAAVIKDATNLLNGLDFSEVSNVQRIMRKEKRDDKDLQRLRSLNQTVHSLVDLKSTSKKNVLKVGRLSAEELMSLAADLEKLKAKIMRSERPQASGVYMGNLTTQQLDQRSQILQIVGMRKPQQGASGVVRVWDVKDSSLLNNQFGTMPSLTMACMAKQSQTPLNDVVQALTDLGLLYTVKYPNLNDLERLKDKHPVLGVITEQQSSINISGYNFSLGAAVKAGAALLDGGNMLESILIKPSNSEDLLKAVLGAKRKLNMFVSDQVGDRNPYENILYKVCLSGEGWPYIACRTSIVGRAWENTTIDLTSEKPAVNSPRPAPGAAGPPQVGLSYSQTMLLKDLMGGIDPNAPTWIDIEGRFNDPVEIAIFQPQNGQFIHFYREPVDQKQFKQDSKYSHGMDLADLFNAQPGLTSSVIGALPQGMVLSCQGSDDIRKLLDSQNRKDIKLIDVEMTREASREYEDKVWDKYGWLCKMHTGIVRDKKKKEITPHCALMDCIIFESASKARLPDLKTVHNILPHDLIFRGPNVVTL
Ubiquitin carboxyl-terminal hydrolase 1 (Homo sapiens), sequence (O94782 whole entry, looked up): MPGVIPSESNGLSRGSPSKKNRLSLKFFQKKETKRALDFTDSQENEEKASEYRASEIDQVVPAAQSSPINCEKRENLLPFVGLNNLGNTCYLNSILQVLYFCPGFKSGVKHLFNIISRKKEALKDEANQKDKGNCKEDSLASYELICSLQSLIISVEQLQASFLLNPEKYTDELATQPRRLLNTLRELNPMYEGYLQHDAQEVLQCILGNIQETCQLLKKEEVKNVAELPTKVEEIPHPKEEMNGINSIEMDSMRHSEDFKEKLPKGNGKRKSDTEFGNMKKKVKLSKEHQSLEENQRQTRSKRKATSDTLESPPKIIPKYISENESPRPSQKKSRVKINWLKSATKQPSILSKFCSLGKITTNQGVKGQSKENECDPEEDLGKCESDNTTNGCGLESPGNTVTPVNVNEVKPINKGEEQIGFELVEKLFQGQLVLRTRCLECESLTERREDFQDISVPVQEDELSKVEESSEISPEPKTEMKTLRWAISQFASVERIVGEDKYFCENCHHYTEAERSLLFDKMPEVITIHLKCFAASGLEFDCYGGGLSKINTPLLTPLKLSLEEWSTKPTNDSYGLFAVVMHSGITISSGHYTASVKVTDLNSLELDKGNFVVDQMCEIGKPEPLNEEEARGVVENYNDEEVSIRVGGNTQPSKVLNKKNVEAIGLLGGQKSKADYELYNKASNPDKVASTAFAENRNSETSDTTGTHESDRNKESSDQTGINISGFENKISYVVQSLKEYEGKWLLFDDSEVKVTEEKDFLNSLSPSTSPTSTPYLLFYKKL
Arylsulfatase A (Homo sapiens), sequence (P15289 whole entry, looked up): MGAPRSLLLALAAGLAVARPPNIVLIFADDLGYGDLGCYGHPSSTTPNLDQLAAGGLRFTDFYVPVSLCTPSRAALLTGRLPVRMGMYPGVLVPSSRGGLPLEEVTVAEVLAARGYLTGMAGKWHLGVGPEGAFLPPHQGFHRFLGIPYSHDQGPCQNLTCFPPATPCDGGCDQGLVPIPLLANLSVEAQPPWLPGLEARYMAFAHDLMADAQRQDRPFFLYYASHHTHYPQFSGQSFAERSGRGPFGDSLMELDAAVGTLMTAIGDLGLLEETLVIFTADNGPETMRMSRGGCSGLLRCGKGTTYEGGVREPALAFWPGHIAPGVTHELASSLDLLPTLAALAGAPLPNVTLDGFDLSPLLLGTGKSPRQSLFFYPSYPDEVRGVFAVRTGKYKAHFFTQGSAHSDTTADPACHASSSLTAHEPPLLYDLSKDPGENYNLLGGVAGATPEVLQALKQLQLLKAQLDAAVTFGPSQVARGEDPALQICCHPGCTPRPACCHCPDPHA
Flap endonuclease 1 (Homo sapiens), sequence (P39748 whole entry, looked up): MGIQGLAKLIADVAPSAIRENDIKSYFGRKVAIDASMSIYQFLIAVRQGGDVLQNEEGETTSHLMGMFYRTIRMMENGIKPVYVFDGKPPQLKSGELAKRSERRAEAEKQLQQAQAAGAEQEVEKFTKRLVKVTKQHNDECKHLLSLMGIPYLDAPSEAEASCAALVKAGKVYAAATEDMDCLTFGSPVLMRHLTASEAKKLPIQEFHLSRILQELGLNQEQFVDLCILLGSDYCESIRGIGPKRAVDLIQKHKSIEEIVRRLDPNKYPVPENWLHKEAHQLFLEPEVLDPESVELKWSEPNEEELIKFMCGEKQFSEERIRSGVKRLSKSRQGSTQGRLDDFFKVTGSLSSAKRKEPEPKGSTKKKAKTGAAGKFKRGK
Thioredoxin reductase 1, cytoplasmic (Rattus norvegicus), sequence (O89049 whole entry, looked up): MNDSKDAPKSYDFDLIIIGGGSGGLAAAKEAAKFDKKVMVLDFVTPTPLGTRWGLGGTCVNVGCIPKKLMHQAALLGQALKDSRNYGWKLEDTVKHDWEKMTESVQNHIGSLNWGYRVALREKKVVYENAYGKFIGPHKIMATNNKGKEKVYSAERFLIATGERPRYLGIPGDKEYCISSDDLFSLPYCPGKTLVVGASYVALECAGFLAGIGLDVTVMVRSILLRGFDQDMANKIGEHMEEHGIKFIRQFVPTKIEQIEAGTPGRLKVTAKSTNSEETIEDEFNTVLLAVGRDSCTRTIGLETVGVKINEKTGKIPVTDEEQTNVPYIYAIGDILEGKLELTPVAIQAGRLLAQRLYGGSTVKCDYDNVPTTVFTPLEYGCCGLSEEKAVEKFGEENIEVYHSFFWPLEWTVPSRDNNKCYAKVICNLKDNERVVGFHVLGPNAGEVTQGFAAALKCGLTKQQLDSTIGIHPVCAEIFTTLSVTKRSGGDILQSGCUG
Chromobox protein homolog 1 (Homo sapiens), sequence (P83916 whole entry, looked up): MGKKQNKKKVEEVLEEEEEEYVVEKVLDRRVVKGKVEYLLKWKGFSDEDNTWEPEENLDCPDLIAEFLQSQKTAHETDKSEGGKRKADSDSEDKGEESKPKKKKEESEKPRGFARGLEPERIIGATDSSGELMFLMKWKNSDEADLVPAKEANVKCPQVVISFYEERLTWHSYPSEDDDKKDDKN

As for `C=CCN1CCc2cc(O)c(O)cc2C(c2ccccc2)C1` (centres undefined), the Potency result in assay [1], in assay [2], in [3], in assay [4] and in assay [5] was “inactive” throughout.
For `O=c1c(-c2ccc(O)cc2)coc2cc(O[C@@H]3O[C@H](CO)[C@H](O)[C@H](O)[C@H]3O)ccc12`, the Potency entry in [2], in assay [3], in assay [4], in assay [5] and in [6] was “inactive” each time.
For the compound `CN1[C@@H](CC(=O)c2ccccc2)CCC[C@H]1C[C@H](O)c1ccccc1`, the Potency is 6.31 µM (active) in assay [7]; 10 µM (active) in assay [8]; 8.91 µM (active) in assay [9]; 3.98 µM (active) in assay [10]; 4.47 µM (active) in assay [14]. Besides, the Potency entry in assay [1], in assay [11], in assay [12], in [15], in assay [2] and in assay [3] was “inactive” in each case. The Potency result in assay [4] and in [5] was “inactive” each time. Also, the call in assay [13] was inactive.
For `O=c1oc(Cl)c(Cl)c2ccccc12`, the Potency in [16] was 12.6 µM (active); in assay [19] it was 18.5 µM (active); in [20], 5.01 µM (active); in assay [21], 7.52 µM (active); in assay [12] it was 25.1 µM (active) and inactive; in assay [22], 39.8 µM (active). For the same compound, the Potency in assay [23] is 12.6 µM (active). In addition, the outcome in assay [17], in [18], in assay [13], in assay [24] and in assay [25] was inactive. For the same compound, the Potency result in assay [2], in assay [3], in assay [4] and in assay [5] was “inactive” in each case.
Turning to `CCNC(=O)[C@H]1O[C@@H](n2cnc3c(N)nc(NCCc4ccc(CCC(=O)O)cc4)nc32)[C@H](O)[C@H]1O`, the Potency entry in assay [1], in assay [2], in assay [3], in assay [4] and in assay [5] was “inactive” throughout.
For `CCCCCCCCCCCCCCCCCCNC(=O)OCC(COP(=O)([O-])OCC[n+]1ccsc1)OC` (centres undefined), the Potency result in [1], in [2], in assay [3], in [4] and in assay [5] was “inactive” in each case.
For the compound `O=C(O)/C=C/c1ccc(O)c(O)c1`, the result in [17], in assay [18] and in [13] was inactive. Besides, the Potency result in assay [1], in assay [2], in assay [3], in assay [4], in assay [5] and in [6] was “inactive” in each case.
On to `O=C(/C=C/c1ccc(O)c(O)c1)OCCc1ccccc1`, for which the Potency entry in [1], in [2], in [3], in [4] and in assay [5] was “inactive” throughout.
`C=C/C(C)=C/C/C=C(\C)CCC=C(C)C`: the Potency result in assay [2], in [3], in [4], in [5] and in assay [6] was “inactive” throughout.
